# Hits are enriched below; roughly 1.4% of the tested compounds scored in any of these assays.
# A3A deaminase: human APOBEC3A DNA deaminase inhibition | inhibition, % at 20 µM | P31941 | recombinant A3A, FAM/TAMRA ssDNA deamination fluorescence | hit rate 0.41% among 330,000;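 active = at least 40% inhibition at 20 µM here, with at most 30% in a related deaminase screen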;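 note: plate controls were A3A with DMSO for no effect and wells lacking A3A enzyme for full effect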
# Target sequence (P31941 whole entry, looked up): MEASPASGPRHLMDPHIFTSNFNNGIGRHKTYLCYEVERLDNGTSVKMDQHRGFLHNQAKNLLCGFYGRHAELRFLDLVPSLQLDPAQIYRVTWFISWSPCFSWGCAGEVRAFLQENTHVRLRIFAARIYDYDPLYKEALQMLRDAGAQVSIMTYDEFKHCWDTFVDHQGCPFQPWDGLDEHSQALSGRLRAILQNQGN
# GRK2 aptamer HTS: blocks RNA aptamer binding to human GRK2. hit rate 0.59% among 330,000. AID 488847. bead flow cytometry, FAM-aptamer displacement from GRK2. P25098. inhibition of aptamer binding, % at 10 µM;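 active = inhibition of aptamer binding above 40%, roughly 3 SD of noise, on plates passing a quality check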;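 note: median bead fluorescence of bound FAM aptamer so fluorescent compounds give negative values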
# APOBEC3G inh: APOBEC3G (human) deaminase inhibition. inhibition, % at 20 µM. recombinant A3G, ssDNA deamination FAM/TAMRA fluorescence. hit rate 0.28% among 330,000. Q9HC16;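 active = inhibition of at least 40% at 20 µM, with no more than 30% in the related APOBEC3A deaminase screen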;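 note: plate controls were DMSO wells with A3G for no effect and wells lacking A3G enzyme for full effect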
# VLA-4 inh: inhibition in a human VLA-4 binding assay. P13612. VLA-4 expressing cells, ligand binding flow cytometry. inhibition, % (about 7 µM as worked out from the volumes in the protocol). hit rate 0.2% among 330,000. AID 2557; in the data active = inhibition above about 50%
# APOBEC3G confirm: APOBEC3G (human) deaminase inhibition, confirmed; recombinant A3G ssDNA deaminase, UDG/FAM-TAMRA fluorescence; shares compounds with APOBEC3G inh; AID 493152; hit rate 72% among 890; inhibition, % at 20 µM;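 active = inhibition reaching a set limit in any replicate at 20 µM, the limit being 80% of the first screen's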
# UDG A3G counter: inhibits E. coli UDG, flagging false APOBEC3G inhibitors. shares compounds with APOBEC3G inh. UDG counterscreen, FAM/TAMRA oligo fluorescence. inhibition, % at 20 µM. 710 tested, under 10 active. AID 504715;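 active = compounds giving 40% or more inhibition at 20 µM in any one of the three replicates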;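 note: plate controls were DMSO wells with UDG and oligo for no effect and DMSO wells lacking both for full effect; inhibitors lower the FAM signal released by uracil excision and alkaline cleavage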
# Target sequence (P12295 whole entry, looked up): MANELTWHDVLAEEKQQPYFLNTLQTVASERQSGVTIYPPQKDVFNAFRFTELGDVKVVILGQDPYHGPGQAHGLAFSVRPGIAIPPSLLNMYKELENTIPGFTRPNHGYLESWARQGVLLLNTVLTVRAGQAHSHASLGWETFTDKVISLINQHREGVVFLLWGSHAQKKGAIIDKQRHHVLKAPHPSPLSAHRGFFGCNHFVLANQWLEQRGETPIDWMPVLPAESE
# An asterisk follows results filed as active; i = inactive; / = no result given.
SMILES,A3A deaminase,GRK2 aptamer HTS,APOBEC3G inh,VLA-4 inh,APOBEC3G confirm,UDG A3G counter
CC(C)C(=O)NNC(=O)CN1CCN(c2nc(-c3ccccc3)cs2)CC1,0.2,1.0,-7.6,5.8,/,/
Cc1cccc(C)c1OCc1n[nH]c(=S)n1N,3.2,1.0,40.3*,-3.0,54.5*,-3.1
Cc1nc(C)c(C(=O)OCC(=O)Nc2ccccc2)s1,0.4,0.0,-4.8,-8.7,/,/
Cc1ccc(C(=O)NC(=C(Cl)Cl)S(=O)(=O)c2ccc(C)cc2)cc1,2.5,0.0,-4.4,4.3,/,/
COc1cc(CCC(=O)Nc2nnc(C)s2)cc(OC)c1OC,0.4,2.0,-2.2,2.9,/,/
COc1ccccc1/C=C/C(C)=O,11.6,2.0,-0.8,6.4,/,/
Cc1ccc(-n2c(CCc3nc4ccccc4[nH]3)n[nH]c2=S)cc1,4.2,2.0,52.3*,3.3,27.1,/
CCOC(=O)c1c(NC(=O)C2CCCO2)sc(C(=O)OC(C)(C)C)c1C (stereo not drawn),4.1,0.0,47.0*,-4.4,33.1*,2.8
COc1ccc(OC(=O)CCN2C(=O)C3C4C=CC(C4)C3C2=O)cc1 (stereo not drawn),-2.6,0.0,-7.6,11.3,/,/
CCc1ccc(-c2cc(C(=O)N/N=C/c3c[nH]c4ccccc34)[nH]n2)cc1,4.9,4.0,-2.3,2.0,/,/
Cc1cc(C)cc(N(C(=O)c2sc(C)nc2C)C(C(=O)NC(C)(C)C)c2ccncc2)c1 (stereo not drawn),2.1,3.0,3.2,1.0,/,/
CCN(CC)C(=O)CSc1ncnc2c(-c3cccs3)nsc12,26.4,6.0,54.0*,-10.5,44.9*,-2.7
CCc1n[nH]c(=S)n1/N=C/c1ccc(N(CC)CC)cc1,-7.5,0.0,46.5*,20.3,48.5*,1.4
CN1CCN(C(=S)C(=O)Nc2ccc(Br)cc2)CC1,5.8,2.0,79.5*,4.0,70.4*,-2.0
COc1cc(N=c2ssnc2Cl)cc(OC)c1OC,-0.2,2.0,72.2*,3.1,92.9*,0.3
CC(NC(=O)COC(=O)CNC(=O)c1ccc(-c2ccccc2)cc1)c1ccccc1 (stereo not drawn),-0.9,2.0,-14.0,6.2,/,/
CC(=O)Nc1ccc(Oc2nc(-c3cccnc3)nc3sc4c(c23)CCCC4)cc1,0.2,2.0,-1.3,3.4,/,/
CCCCN1C(=O)C2(NNc3ccccc3O2)c2ccccc21 (stereo not drawn),1.1,2.0,42.9*,-370.8,5.0,/
Cc1ccc(NC(=O)CCCCCN2C(=O)[C@@H]3Cc4ccccc4CN3C2=O)cc1,-4.6,0.0,-3.6,8.7,/,/
COc1ccc(N=c2ssnc2Cl)cc1,4.7,0.0,69.7*,-10.5,78.5*,2.6
CCc1ccc(CN2CCC(C(=O)Nc3ccc(Oc4ccccc4)nc3)CC2)o1,0.5,0.0,41.4*,i,0.2,/
O=C(c1ccc2nccnc2c1)N1CCN(c2cccc(C(F)(F)F)c2)CC1,1.4,0.0,-4.3,0.7,/,/
CCOC(=O)N1CCc2c(sc(N)c2C#N)C1,0.2,1.0,49.5*,5.6,36.5*,/
N#Cc1c(-c2ccncc2)c2c([nH]c1=S)CCCC2,-5.1,4.0,45.9*,14.5,85.0*,-2.2
O=C(Nc1nccs1)C(Br)C(Br)c1ccccc1 (stereo not drawn),4.4,0.0,-1.8,6.9,/,/
SMILES,A3A deaminase,GRK2 aptamer HTS,APOBEC3G inh,VLA-4 inh,APOBEC3G confirm,UDG A3G counter
CCOC(=O)c1cc(-c2ccc(OC)cc2)nn1-c1ccccc1C(=O)O,27.3,6.0,63.2*,1.3,41.3*,-3.4
S=c1[nH]c2ccccc2n1Cc1ccccc1,-2.0,2.0,49.7*,8.5,53.8*,0.8
COc1ccc(-n2c(SC)nc(O)c(Cc3ccccc3)c2=O)cc1,-0.5,0.0,-4.4,5.2,/,/
CCOC(=O)N1CCN(c2ccnc3cc(Cl)ccc23)CC1,-0.8,0.0,57.9*,-0.4,-59.4,-3.0
O=C(CSc1nc2ccccc2c(=O)[nH]1)N1CCN(S(=O)(=O)c2ccccc2)CC1,-0.8,0.0,-6.8,-3.1,/,/
CCn1c(SCC(=O)NCc2ccc(C)cc2)nnc1-c1ccncc1,-2.6,1.0,-12.0,9.1,/,/

# Screening data (PubChem BioAssay)
